Measurements published in PubChem BioAssay (NCI).
The panel holds about 79,000 compounds, 15% with a hit somewhere; the sample as a whole holds those more often. Calls of active or inactive are those of the source. No stated cut-off is given here; in the data, active means growth inhibition above about 70%; inactive means the rest.

Key:
[1] = NCI Yeast Anticancer Drug Screen. Data for the rad52 strain (AID 147);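 further: 0% = growth of vehicle-treated control cultures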; conditions: S. cerevisiae rad52 mutant growth inhibition, stronger effect = higher value
Summary of the method: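 DNA repair-defective yeast; compound exposure; growth scored against vehicle controls.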

[2] = NCI Yeast Anticancer Drug Screen. Data for the wt1 strain (AID 149);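 further: 0% = growth of vehicle-treated wt1 cultures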; conditions: S. cerevisiae wt1 strain (SPY 50644) growth inhibition, stronger effect = higher value
Summary of the method: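 Growth inhibition read against vehicle controls after compound exposure of the wt1 yeast strain.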

[3] = NCI Yeast Anticancer Drug Screen. Data for the rad50EPP+ strain (AID 151);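 further: 0% = growth of vehicle-treated control cultures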; conditions: S. cerevisiae rad50 mutant strain, stronger effect = higher value
Summary of the method: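 rad50EPP+ yeast treated with test compounds. Readout: growth vs vehicle control.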

[4] = NCI Yeast Anticancer Drug Screen. Data for the mgt1 strain (AID 153); conditions: S. cerevisiae mgt1 mutant growth inhibition, stronger effect = higher value
Summary of the method: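 Growth inhibition relative to vehicle controls was scored for the mgt1 yeast strain after compound exposure.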

[5] = NCI Yeast Anticancer Drug Screen. Data for the rad50 strain (AID 155);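 further: 0% = growth of vehicle-only cultures of the same strain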; conditions: S. cerevisiae rad50 strain growth inhibition, stronger effect = higher value
Summary of the method: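 Readout: growth inhibition relative to vehicle-treated cultures. Compound exposure was carried out in a genetically defined yeast strain deficient in DNA damage repair.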

[6] = NCI Yeast Anticancer Drug Screen. Data for the mec2-1 strain (AID 157); conditions: S. cerevisiae mec2-1 strain, stronger effect = higher value
Summary of the method: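 Growth inhibition is read against vehicle-treated controls after compound exposure of the mec2-1 yeast strain, which is defective in DNA damage repair or cell cycle control.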

[7] = NCI Yeast Anticancer Drug Screen. Data for the rad14 strain (AID 159);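 further: 0% = growth of vehicle-treated control cultures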; conditions: S. cerevisiae rad14 strain growth inhibition, stronger effect = higher value
Summary of the method: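 Growth inhibition vs vehicle controls; genetically altered yeast strain (DNA damage repair defect) treated with test compounds.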

[8] = NCI Yeast Anticancer Drug Screen. Data for the sgs1 mgt1 strain (AID 161);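 further: 0% = growth of cultures given vehicle only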; conditions: S. cerevisiae sgs1 mgt1 strain, stronger effect = higher value
Summary of the method: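 This yeast growth screen uses a strain with defined DNA-repair lesions; compound-treated growth is compared with vehicle-treated growth.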

[9] = NCI Yeast Anticancer Drug Screen. Data for the CLN2oe strain (AID 163);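 further: 0% = growth of vehicle-only control cultures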; conditions: S. cerevisiae CLN2oe strain, stronger effect = higher value
Summary of the method: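 Compound-treated yeast; growth vs vehicle ctrl = % inhibition. Genetically altered strain (cell-cycle control).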

[10] = NCI Yeast Anticancer Drug Screen. Data for the cln2 rad14 strain (AID 165);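 further: 0% = growth equal to vehicle treated cultures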; conditions: S. cerevisiae cln2 rad14 strain, stronger effect = higher value
Summary of the method: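 Growth inhibition, relative to vehicle-treated controls, is the read-out. The test organism is a yeast strain with defined genetic alterations, cln2 rad14.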

[11] = NCI Yeast Anticancer Drug Screen. Data for the bub3 strain (AID 167); conditions: S. cerevisiae bub3 mutant strain, stronger effect = higher value
Summary of the method: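 Readout: yeast growth inhibition, expressed relative to vehicle-only wells. The test organism is a mutant strain from a panel with lesions in DNA repair or checkpoint genes.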

[12] = NCI Yeast Anticancer Drug Screen. Data for the wt2 strain (AID 169);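 further: 0% = growth of vehicle-treated yeast cultures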; conditions: S. cerevisiae wt2 strain growth inhibition, stronger effect = higher value
Summary of the method: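 Compound exposure of yeast; growth compared with vehicle controls; inhibition reported.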

[13] = NCI Yeast Anticancer Drug Screen. Data for the mlh1 strain (AID 171);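 further: 0% = growth of vehicle-treated control cultures of the same strain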; conditions: S. cerevisiae mlh1 strain growth inhibition, stronger effect = higher value
Summary of the method: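 Compounds are applied to a genetically altered yeast strain, and its growth is compared with that of vehicle-treated cultures to give percent inhibition.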

[14] = NCI Yeast Anticancer Drug Screen. Data for the sgs1 strain (AID 173);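 further: 0% = growth of vehicle-only control cultures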; conditions: S. cerevisiae sgs1 mutant, stronger effect = higher value
Summary of the method: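 Compounds applied to genetically altered yeast; growth compared with vehicle-treated cultures to give % inhibition.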

[15] = NCI Yeast Anticancer Drug Screen. Data for the mlh1 rad18 strain (AID 175); conditions: S. cerevisiae mlh1 rad18 strain growth inhibition, stronger effect = higher value
Summary of the method: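 Cells of a genetically altered yeast strain, deficient in DNA damage repair, were treated with compound. Their growth was then compared with that of vehicle-treated cultures to give inhibition.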

[16] = NCI Yeast Anticancer Drug Screen. Data for the rad18 strain (AID 177); conditions: S. cerevisiae rad18 mutant growth inhibition, stronger effect = higher value
Summary of the method: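 Compounds are applied to a repair-deficient yeast strain, and growth is compared with that of vehicle-treated cultures to give percent inhibition.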

[17] = at 5.0 µM (retest, dose inferred, filed as 0.5)
[18] = at 50.0 µM (retest, dose inferred, filed as 5.0)

Measured: growth inhibition

S=C(S)NCC1CCC(CNC(=S)S)CC1 (stereo not given)
inactive: [1]; at 1.2 µM -10% | [1]; at 3.7 µM -12% | [1]; at 11.0 µM -12% | [1]; at 33.0 µM 20% | [2]; at 1.2 µM -11% | [2]; at 3.7 µM -5% | [2]; at 11.0 µM -5% | [2]; at 33.0 µM 20% | [3]; at 1.2 µM -3% | [3]; at 3.7 µM 3% | [3]; at 11.0 µM 24% | [3]; at 33.0 µM 41% | [4]; at 1.2 µM -8% | [4]; at 3.7 µM 0% | [4]; at 11.0 µM 5% | [4]; at 33.0 µM 18% | [5]; at 1.2 µM 8% | [5]; at 3.7 µM 3% | [5]; [17] 31% | [5]; at 11.0 µM -4% | [5]; at 33.0 µM 22% | [5]; at 50.0 µM 67% | [6]; at 1.2 µM -9% | [6]; at 3.7 µM -2% | [6]; [17] 64% | [6]; at 11.0 µM 5% | [6]; at 33.0 µM 43% | [6]; at 50.0 µM 59.1% | [7]; at 1.2 µM 13% | [7]; at 3.7 µM 19% | [7]; at 11.0 µM 13% | [7]; at 33.0 µM 27% | [8]; [17] -13% | [8]; [18] 61% | [9]; at 1.2 µM 0% | [9]; at 3.7 µM 12% | [9]; at 11.0 µM 13% | [9]; at 33.0 µM 18% | [10]; [17] -7% | [10]; [18] 46% | [11]; at 1.2 µM 16% | [11]; at 3.7 µM -10% | [11]; [17] 19% | [11]; at 11.0 µM 19% | [11]; at 33.0 µM 63% | [12]; at 1.2 µM -15% | [12]; at 3.7 µM -20% | [12]; at 11.0 µM -13% | [12]; at 33.0 µM 28% | [13]; at 1.2 µM -4% | [13]; at 3.7 µM 15% | [13]; at 11.0 µM 5% | [13]; at 33.0 µM 32% | [14]; at 1.2 µM -3% | [14]; at 3.7 µM 14% | [14]; at 11.0 µM 16% | [14]; at 33.0 µM 48% | [15]; [17] 44% | [15]; at 50.0 µM 43.5% | [16]; at 1.2 µM 2% | [16]; at 3.7 µM 6% | [16]; at 11.0 µM 16% | [16]; at 33.0 µM 18%
active: [1]; at 100.0 µM 81% | [2]; at 100.0 µM 77% | [3]; at 100.0 µM 81% | [4]; at 100.0 µM 89% | [5]; [18] 98% | [5]; at 100.0 µM 83% | [6]; [18] 98% | [6]; at 100.0 µM 94% | [7]; at 100.0 µM 92% | [9]; at 100.0 µM 70% | [11]; [18] 77% | [11]; at 100.0 µM 93% | [12]; at 100.0 µM 83% | [13]; at 100.0 µM 71% | [14]; at 100.0 µM 87% | [15]; [18] 99% | [16]; at 100.0 µM 78%
